PubChem BioAssay (Tox21)
Records with an inconclusive call do not appear. Active and inactive are the calls of the source. Unless noted, calls come from the whole dose curve; as a rule, active = well fitted curve in the direction sought with a large enough effect in the repeat runs; inconclusive = weak or mixed curves; inactive = no such curve, though single readings can be large; an effect the other way counts as inactive or inconclusive.

Assays:
[1] = biological target: Thyrotropin-releasing hormone receptor (Homo sapiens) (UniProt P34981); assay: qHTS assay to identify small molecule agonists of the thyrotropin-releasing hormone receptor (TRHR) signaling pathway (AID 1346891; calls by dose curve; note: series mostly up to about 58 µM)
Chain of Thyrotropin-releasing hormone receptor (Homo sapiens) (P34981 whole entry, looked up): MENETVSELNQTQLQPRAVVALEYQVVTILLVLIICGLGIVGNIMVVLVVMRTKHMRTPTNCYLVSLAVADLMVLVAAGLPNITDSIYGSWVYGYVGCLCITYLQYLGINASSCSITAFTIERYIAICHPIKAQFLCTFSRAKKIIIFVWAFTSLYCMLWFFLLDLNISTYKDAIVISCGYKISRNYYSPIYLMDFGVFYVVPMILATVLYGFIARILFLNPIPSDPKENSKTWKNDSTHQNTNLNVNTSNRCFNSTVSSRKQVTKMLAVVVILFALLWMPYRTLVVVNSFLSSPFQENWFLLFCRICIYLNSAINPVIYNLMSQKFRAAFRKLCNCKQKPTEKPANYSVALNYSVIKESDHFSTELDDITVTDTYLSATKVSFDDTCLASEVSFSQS
In short: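 HEK293 cells expressing TRHR plated 18 h at 37 C/5% CO2, calcium dye-loaded 2 h at 37 C, then compound added (agonist mode); kinetic calcium fluorescence read 3 min at 1 s intervals; 15 concentrations in triplicate.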

[2] = Human pregnane X receptor (PXR) small molecule agonists, qHTS cell viability counter screen (AID 1346977); note: nearly all actives have a fitted effect of over 50% in size; note: potency is the fitted concentration of half-maximal effect
In short: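 PXR-Luc HepG2 cells (2,000/well, 5% charcoal-stripped FBS) preincubated 5 hr, then exposed to compounds 24 hr at 37 C. Viability read in the same wells by CellTiter-Fluor fluorescence, reagent added at 23 hr, 1 hr incubation.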

[3] = Caspase-3/7 induction in HepG2 cells by small molecules, qHTS assay (AID 1346978); note: nearly all actives have a fitted effect of over 15% in size
In short: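 Caspase-3/7 induction was measured by Caspase-Glo 3/7 luminescence (30 min, room temperature) after a 17 hr compound exposure of wild-type HepG2 cells seeded at 2,000 per well and pre-incubated 5 hr.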

[4] = Caspase-3/7 induction in CHO-K1 cells by small molecules, qHTS cell viability counter screen (AID 1346979); note: nearly all actives have a fitted effect of over 35% in size; note: potency is the fitted concentration of half-maximal effect
In short: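 Wild-type CHO-K1 cells (1,500/well) treated with compound after 5 h plating; after 16 h at 37C, viability read as CellTiter-Fluor fluorescence following 1 h reagent incubation, in the same wells as the caspase read.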

[5] = Caspase-3/7 induction in CHO-K1 cells by small molecules, qHTS assay (AID 1346980); note: nearly all actives have a fitted effect of over 15% in size
In short: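 Luminescent Caspase-Glo 3/7 read (30min, room temperature) quantified apoptosis induction. Cells were wild-type CHO-K1, treated with compound for 17hr at 37 C and 5% CO2.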

[6] = Caspase-3/7 induction in HepG2 cells by small molecules, qHTS cell viability counter screen (AID 1346981); note: nearly all actives have a fitted effect of over 30% in size; note: potency is the fitted concentration of half-maximal effect; for activity change, negative = cytotoxicity: series mostly up to about 92 µM
In short: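 HepG2, WT, 2,000 cells/well; 5 hr pre-incubation 37 C/5% CO2; compound pin-transferred from DMSO; 16 hr exposure; CellTiter-Fluor, 1 hr; fluorescence read.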

[7] = biological target: Nuclear receptor subfamily 1 group I member 2 (Homo sapiens) (UniProt O75469); assay: Human pregnane X receptor (PXR) small molecule agonists, qHTS assay (AID 1346982); note: nearly all actives have a fitted effect of over 35% in size; note: potency is the fitted concentration of half-maximal effect
Chain of Nuclear receptor subfamily 1 group I member 2 (Homo sapiens) (O75469 whole entry, looked up): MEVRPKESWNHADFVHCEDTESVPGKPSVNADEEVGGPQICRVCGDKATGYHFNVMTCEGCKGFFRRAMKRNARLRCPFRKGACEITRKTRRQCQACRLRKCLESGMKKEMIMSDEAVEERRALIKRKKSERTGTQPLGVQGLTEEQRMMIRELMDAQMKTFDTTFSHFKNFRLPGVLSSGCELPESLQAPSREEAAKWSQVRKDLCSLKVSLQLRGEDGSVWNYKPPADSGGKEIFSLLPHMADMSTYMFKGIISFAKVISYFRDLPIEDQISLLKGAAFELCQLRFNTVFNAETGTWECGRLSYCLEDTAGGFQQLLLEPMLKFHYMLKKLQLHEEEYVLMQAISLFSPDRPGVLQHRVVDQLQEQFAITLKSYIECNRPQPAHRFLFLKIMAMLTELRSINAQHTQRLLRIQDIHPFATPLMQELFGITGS
In short: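 Luciferase signal from ONE-Glo (30 min, room temperature) measured activation of hPXR-driven CYP3A4 reporter expression in PXR-Luc HepG2 cells treated with compounds for 24 hr at 37 C.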

[8] = biological target: Nuclear receptor subfamily 1 group I member 2 (Rattus norvegicus) (UniProt Q9R1A7); assay: Rat pregnane X receptor (rPXR) activation by small molecules, qHTS assay (AID 1346983); conditions: rPXR luciferase reporter cells, One-Glo luminescence, 24 h; stronger effect = higher value; note: nearly all actives have a fitted effect of over 20% in size
Chain of Nuclear receptor subfamily 1 group I member 2 (Rattus norvegicus) (Q9R1A7 whole entry, looked up): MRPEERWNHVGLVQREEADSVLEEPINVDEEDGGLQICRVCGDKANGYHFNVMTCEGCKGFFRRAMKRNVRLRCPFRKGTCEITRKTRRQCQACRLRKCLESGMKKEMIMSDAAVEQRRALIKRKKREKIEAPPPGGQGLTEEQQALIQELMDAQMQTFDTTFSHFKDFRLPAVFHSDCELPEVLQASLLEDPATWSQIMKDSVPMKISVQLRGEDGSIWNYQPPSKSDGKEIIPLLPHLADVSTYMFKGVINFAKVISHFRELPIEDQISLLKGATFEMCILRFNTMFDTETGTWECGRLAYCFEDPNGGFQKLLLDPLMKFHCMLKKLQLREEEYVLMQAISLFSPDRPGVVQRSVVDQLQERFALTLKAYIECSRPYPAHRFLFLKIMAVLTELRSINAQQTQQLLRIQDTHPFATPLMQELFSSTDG
In short: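 Luminescent readout (One-Glo luciferase, 30 min room temperature) followed 24 hr compound treatment at 37 C of rPXR cells plated 2,000 per well and preincubated 5hr; qHTS format with compounds delivered in DMSO.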

[9] = biological target: Nuclear receptor subfamily 1 group I member 2 (Homo sapiens) (UniProt O75469); assay: CYP3A4 induction through human pregnane X receptor (PXR) by small molecules, qHTS assay (AID 1346984); note: nearly all actives have a fitted effect of over 40% in size
In short: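 Luminescence readout: luciferase signal after One-Glo (30 min, room temperature), following 3 h at 37C with 3uM final Luciferin-IPA P450 substrate. Cells were DPX-2 (HepG2, PXR/CYP3A4-luc co-transfected) dosed for 24 h.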

[10] = biological target: Nuclear receptor subfamily 1 group I member 2 (Homo sapiens) (UniProt O75469); assay: Human pregnane X receptor (PXR) activation by small molecules, qHTS assay (AID 1346985); note: nearly all actives have a fitted effect of over 40% in size
In short: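 DPX-2 cells (HepG2 co-transfected with a PXR response element and a CYP3A4-promoter luciferase construct) were seeded at 2,000 per well, rested 5 hr at 37C, then exposed to DMSO-dissolved compounds for 24 hr. Activation was read as luciferase luminescence.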
% is set by controls: 0 for no effect and ±100 for the full control effect.

COc1nccnc1NS(=O)(=O)c1ccc(N)cc1
inactive: outcome [1] | Potency [2] | Potency [3] | Potency [4] | outcome [5] | Potency [6] | Potency [7] | max activation [8] 3.09% | Potency [9] | Potency [10]

CN(C)c1ccc(C=O)cc1
inactive: outcome [1] | Potency [2] | Potency [3] | Potency [4] | outcome [5] | Potency [6] | Potency [7]

CC(=O)N[C@@H](CCC(=O)O)C(=O)O
inactive: outcome [1] | Potency [2] | Potency [3] | Potency [4] | outcome [5] | Potency [6] | Potency [7] | max activation [8] -1.49% | Potency [9] | Potency [10]

O=C(O)c1cc(Br)c(O)c(Br)c1
inactive: outcome [1] | Potency [2] | Potency [3] | Potency [4] | outcome [5] | Potency [6] | Potency [7]

Cc1cccc(C)c1OCC(C)N (centres undefined)
inactive: outcome [1] | Potency [2] | Potency [3] | Potency [4] | outcome [5] | Potency [6] | Potency [7] | max activation [8] -1.45% | Potency [9] | Potency [10]

O=C(CS(=O)Cc1ccco1)NC/C=C\COc1cc(CN2CCCCC2)ccn1 (centres undefined)
inactive: outcome [1] | Potency [2] | Potency [3] | Potency [4] | outcome [5] | Potency [6] | Potency [7] | max activation [8] -0.727% | Potency [9] | Potency [10]

CCCCCCOC(=O)CC
inactive: outcome [1] | Potency [2] | Potency [3] | Potency [4] | outcome [5] | Potency [6] | Potency [7]

CC(C)(C)OC(=O)c1ccc(O)cc1
active: Potency [7] 27.3 µM
inactive: outcome [1] | Potency [2] | Potency [3] | Potency [4] | outcome [5] | Potency [6]

CC(C)NCC(O)COc1ccc(COCCOC(C)C)cc1 (centres undefined)
inactive: outcome [1] | Potency [2] | Potency [3] | Potency [4] | outcome [5] | Potency [6] | Potency [7] | max activation [8] -3.07% | Potency [9] | Potency [10]

CC/C=C\CC1=C(C)CCC1=O
inactive: outcome [1] | Potency [2] | Potency [3] | Potency [4] | outcome [5] | Potency [6]
active: Potency [7] 34.4 µM

CC(=O)CCCCn1c(=O)c2c(ncn2C)n(C)c1=O
inactive: outcome [1] | Potency [2] | Potency [3] | Potency [4] | outcome [5] | Potency [6] | Potency [7] | max activation [8] -1.72% | Potency [9] | Potency [10]

CC(=O)Nc1ccc(S(=O)(=O)Cl)cc1
inactive: outcome [1] | Potency [2] | Potency [3] | Potency [4] | outcome [5] | Potency [6] | Potency [7]

O=C1c2ccccc2C(=O)N1CCl
inactive: outcome [1] | Potency [2] | Potency [3] | Potency [4] | outcome [5] | Potency [6] | Potency [7]

CCN1CCc2nc(N)oc2CC1
inactive: outcome [1] | Potency [2] | Potency [3] | Potency [4] | outcome [5] | Potency [6] | Potency [7] | max activation [8] -5.4% | Potency [9] | Potency [10]

O=C(/N=N/C(=O)OCc1ccccc1)OCc1ccccc1
active: Potency [7] 30.6 µM
inactive: outcome [1] | Potency [2] | Potency [3] | Potency [4] | outcome [5] | Potency [6]

Nc1ncnc(Nc2ccccc2)n1
inactive: outcome [1] | Potency [2] | Potency [3] | Potency [4] | outcome [5] | Potency [6] | Potency [7] | max activation [8] 2.76% | Potency [9] | Potency [10]

Nc1ccc2cc(S(=O)(=O)O)cc(O)c2c1
inactive: outcome [1] | Potency [3] | outcome [5]
active: Potency [2] 54.2 µM | Potency [4] 54.2 µM | Potency [6] 60.8 µM | Potency [7] 6.08 µM

CC1(CO)CN(c2ccccc2)NC1=O (centres undefined)
active: Potency [7] 61.1 µM
inactive: outcome [1] | Potency [2] | Potency [3] | Potency [4] | outcome [5] | Potency [6]

O=S(O)(O)=S
inactive: activation [1] 0.644% [at 5.23 µM] | activity change, negative = cytotoxicity [2] -0.159% [at 8.39 µM] | caspase activation [3] 0.115% [at 8.39 µM] | activity change, negative = cytotoxicity [4] 4.08% [at 8.39 µM] | caspase-3/7 activation [5] 0.413% [at 8.39 µM] | activity change, negative = cytotoxicity [6] -0.702% [at 8.39 µM] | activation [7] 4.46% [at 8.39 µM]

CCCCCCN
inactive: outcome [1] | Potency [2] | Potency [3] | Potency [4] | outcome [5] | Potency [6] | Potency [7]

CC(C)CC(C)CC(C)CC(C)COC(=O)c1ccccc1C(=O)OCC(C)CC(C)CC(C)CC(C)C (centres undefined)
inactive: outcome [1] | Potency [2] | Potency [3] | Potency [4] | outcome [5] | Potency [6] | Potency [7]

c1ccc2c(c1)ccc1c3ccccc3ccc21
inactive: outcome [1] | Potency [2] | Potency [3] | Potency [4] | outcome [5] | Potency [6] | Potency [7]

CCC(C=O)CC
inactive: outcome [1] | Potency [2] | Potency [3] | Potency [4] | outcome [5] | Potency [6] | Potency [7]

O=C1O[C@@H]2[C@@H](O)[C@H](O)O[C@@H]2[C@H]1O
inactive: outcome [1] | Potency [2] | Potency [3] | Potency [4] | outcome [5] | Potency [6] | Potency [7]

O=C1c2ccccc2C(=O)c2cc(S(=O)(=O)O)ccc21
inactive: outcome [1] | Potency [2] | Potency [3] | Potency [4] | outcome [5] | Potency [6]
active: Potency [7] 48.7 µM

COc1cc(NS(=O)(=O)c2ccc(N)cc2)nc(OC)n1
inactive: outcome [1] | Potency [2] | Potency [3] | Potency [4] | outcome [5] | Potency [6] | Potency [7] | max activation [8] -2.35% | Potency [9] | Potency [10]
